# Key:
# Experiment in all cases: DAPPL (digital affinity profiling via proximity ligation, sequencing); 10 mM Tris-HCl pH 7.5, 50 mM NaCl, 1 mM DTT, 4% glycerol, room temperature, 30 min; GST-TFs on glutathione beads, 16-mer random dsDNA library, 0.1% formaldehyde crosslink after washing; high values mean tight binding
# FEV = target: T1, FEV (Homo sapiens, UniProt Q99581 1-238); conditions: protein: recombinant; tags: N-terminal GST; dsDNA, one strand shown
# T1 sequence: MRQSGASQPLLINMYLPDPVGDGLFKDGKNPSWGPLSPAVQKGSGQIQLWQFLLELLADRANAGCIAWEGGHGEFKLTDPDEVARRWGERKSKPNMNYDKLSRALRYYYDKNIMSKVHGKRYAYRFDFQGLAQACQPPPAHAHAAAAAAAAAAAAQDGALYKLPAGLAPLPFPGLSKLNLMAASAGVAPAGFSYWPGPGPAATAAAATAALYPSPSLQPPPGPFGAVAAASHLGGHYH
# Method in brief: (§1)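 Human transcription factors carrying a GST fusion were produced in yeast, bound to glutathione beads, tagged with DNA barcodes and pooled together with a tag-only sample. Each pool was held with 200 nmole of a random double-stranded 16-mer DNA library in Tris/NaCl/DTT/glycerol buffer for 30 min at room temperature, then washed, crosslinked in 0.1% formaldehyde, proximity-ligated with BsaI/T4 ligase (1 h, 37 °C), PCR-amplified and sequenced on an Illumina NextSeq500. Binding signal is the read frequency of each hexamer for a given factor divided by its frequency in the tag-only sample.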
# ETV5 = ETV5 (Homo sapiens, UniProt P41161 1-510); conditions: protein: recombinant; tags: N-terminal GST; dsDNA, one strand shown
# ETV5, sequence (P41161 whole entry): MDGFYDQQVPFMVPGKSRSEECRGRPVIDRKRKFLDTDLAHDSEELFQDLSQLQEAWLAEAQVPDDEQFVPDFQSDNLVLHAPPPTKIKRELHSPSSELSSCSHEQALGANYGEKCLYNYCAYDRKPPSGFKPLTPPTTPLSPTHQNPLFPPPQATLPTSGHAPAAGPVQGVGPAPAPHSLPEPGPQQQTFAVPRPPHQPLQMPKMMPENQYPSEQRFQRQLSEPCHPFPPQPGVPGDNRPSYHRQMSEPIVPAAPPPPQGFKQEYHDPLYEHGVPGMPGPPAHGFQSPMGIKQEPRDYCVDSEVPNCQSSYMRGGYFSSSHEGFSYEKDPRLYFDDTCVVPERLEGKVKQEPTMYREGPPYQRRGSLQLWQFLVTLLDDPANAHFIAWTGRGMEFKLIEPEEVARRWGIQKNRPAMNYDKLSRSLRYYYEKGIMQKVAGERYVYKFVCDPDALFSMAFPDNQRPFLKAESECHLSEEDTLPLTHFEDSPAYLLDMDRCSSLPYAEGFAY
# Method in brief: as §1
# HSF1 = HSF1 (Homo sapiens, UniProt Q00613 1-529); conditions: protein: recombinant; tags: N-terminal GST; chain copies: 3; dsDNA, one strand shown
# HSF1, sequence (Q00613 whole entry): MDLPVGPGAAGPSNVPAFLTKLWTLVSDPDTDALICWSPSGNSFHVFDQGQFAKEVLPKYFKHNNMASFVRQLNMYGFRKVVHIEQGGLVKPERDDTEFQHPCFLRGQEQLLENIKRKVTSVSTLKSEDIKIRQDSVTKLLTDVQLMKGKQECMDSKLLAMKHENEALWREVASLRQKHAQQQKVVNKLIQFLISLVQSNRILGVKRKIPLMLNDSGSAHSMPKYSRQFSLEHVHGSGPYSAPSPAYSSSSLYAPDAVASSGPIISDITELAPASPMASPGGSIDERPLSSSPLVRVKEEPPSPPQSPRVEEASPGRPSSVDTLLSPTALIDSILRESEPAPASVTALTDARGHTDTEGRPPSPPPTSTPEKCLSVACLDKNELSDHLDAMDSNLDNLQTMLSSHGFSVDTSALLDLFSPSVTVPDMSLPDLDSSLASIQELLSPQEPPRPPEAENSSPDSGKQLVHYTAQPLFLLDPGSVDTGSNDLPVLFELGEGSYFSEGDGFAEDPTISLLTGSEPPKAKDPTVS
# Method in brief: as §1
# SPIC = target: T2, SPIC (Homo sapiens, UniProt Q8N5J4 1-248); conditions: protein: recombinant; tags: N-terminal GST; dsDNA, one strand shown
# T2 sequence: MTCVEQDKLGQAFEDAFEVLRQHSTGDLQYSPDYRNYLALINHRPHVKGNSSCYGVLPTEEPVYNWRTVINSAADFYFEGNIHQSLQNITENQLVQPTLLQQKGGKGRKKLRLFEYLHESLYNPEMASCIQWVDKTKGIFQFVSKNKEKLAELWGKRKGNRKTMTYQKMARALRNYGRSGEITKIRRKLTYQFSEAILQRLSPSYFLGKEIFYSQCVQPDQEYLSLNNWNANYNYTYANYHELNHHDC
# Method in brief: as §1
# ELF4 = ELF4 (Homo sapiens, UniProt Q99607 1-663); conditions: protein: recombinant; tags: N-terminal GST; dsDNA, one strand shown
# ELF4, sequence (Q99607 whole entry): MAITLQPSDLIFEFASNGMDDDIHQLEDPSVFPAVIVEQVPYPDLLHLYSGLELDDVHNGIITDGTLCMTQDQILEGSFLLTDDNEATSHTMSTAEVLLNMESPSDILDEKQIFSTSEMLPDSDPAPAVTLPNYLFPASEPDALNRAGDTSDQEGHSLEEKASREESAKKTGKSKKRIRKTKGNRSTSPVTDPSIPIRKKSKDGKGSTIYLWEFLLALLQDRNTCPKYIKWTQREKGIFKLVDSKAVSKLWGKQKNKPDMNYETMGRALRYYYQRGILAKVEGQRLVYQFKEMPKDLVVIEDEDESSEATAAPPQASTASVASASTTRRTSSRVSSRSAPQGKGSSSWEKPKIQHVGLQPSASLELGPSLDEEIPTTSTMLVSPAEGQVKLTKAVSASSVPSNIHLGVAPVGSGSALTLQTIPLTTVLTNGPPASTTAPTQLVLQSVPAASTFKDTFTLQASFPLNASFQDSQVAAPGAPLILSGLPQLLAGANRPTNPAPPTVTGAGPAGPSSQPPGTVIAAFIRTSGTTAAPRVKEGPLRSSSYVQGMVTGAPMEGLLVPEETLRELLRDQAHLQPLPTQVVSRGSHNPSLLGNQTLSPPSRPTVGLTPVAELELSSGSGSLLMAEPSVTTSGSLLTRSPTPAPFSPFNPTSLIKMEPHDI
# Method in brief: as §1
# ELK4 = target: T3, ELK4 (Homo sapiens, UniProt P28324-2 1-405); conditions: protein: recombinant; tags: N-terminal GST; dsDNA, one strand shown
# T3 sequence: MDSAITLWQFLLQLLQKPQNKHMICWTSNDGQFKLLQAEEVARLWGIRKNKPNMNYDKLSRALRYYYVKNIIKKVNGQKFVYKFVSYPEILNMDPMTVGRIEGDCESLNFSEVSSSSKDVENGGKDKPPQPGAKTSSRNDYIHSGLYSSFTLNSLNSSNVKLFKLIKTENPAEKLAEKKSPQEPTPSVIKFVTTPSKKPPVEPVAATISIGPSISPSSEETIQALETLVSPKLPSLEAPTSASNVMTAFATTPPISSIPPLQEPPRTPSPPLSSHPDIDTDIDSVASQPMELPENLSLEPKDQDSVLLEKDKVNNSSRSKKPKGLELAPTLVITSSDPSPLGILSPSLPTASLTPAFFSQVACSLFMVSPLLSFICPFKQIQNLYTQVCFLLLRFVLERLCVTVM
# Method in brief: as §1
# ETV2 = target: T4, ETV2 (Homo sapiens, UniProt O00321 1-342); conditions: protein: recombinant; tags: N-terminal GST; dsDNA, one strand shown
# T4 sequence: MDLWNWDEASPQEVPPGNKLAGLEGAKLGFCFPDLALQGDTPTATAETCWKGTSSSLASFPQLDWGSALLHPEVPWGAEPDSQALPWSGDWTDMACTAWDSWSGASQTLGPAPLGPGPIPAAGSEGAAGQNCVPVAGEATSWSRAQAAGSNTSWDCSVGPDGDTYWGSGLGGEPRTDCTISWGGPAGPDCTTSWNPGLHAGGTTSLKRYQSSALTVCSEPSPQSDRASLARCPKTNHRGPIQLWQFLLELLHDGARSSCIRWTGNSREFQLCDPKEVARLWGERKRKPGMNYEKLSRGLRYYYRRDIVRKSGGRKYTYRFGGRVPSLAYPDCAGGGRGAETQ
# Method in brief: as §1
# ELF3 = target: T5, ELF3 (Homo sapiens, UniProt P78545 1-371); conditions: protein: recombinant; tags: N-terminal GST; dsDNA, one strand shown
# T5 sequence: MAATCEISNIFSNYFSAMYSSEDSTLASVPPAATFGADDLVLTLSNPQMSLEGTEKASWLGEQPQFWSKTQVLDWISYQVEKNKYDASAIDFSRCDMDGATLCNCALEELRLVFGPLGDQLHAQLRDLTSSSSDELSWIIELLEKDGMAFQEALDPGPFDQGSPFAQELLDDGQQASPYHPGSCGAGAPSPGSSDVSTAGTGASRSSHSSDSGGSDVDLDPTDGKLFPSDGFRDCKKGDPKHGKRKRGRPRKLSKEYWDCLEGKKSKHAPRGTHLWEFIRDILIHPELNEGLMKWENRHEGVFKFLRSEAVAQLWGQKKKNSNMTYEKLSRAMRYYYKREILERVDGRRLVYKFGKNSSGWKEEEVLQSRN
# Method in brief: as §1
# CRX = CRX (Homo sapiens, UniProt O43186 1-299); conditions: protein: recombinant; tags: N-terminal GST; dsDNA, one strand shown
# CRX, sequence (O43186 whole entry): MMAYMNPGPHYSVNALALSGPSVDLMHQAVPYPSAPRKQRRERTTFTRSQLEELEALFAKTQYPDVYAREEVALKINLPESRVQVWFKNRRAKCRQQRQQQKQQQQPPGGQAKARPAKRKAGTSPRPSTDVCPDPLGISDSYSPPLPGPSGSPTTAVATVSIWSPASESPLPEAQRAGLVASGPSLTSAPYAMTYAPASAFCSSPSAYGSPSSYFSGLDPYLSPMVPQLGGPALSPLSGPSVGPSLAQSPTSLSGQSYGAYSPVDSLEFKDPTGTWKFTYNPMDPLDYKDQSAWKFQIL
# Method in brief: as §1
# ETV1 = ETV1 (Homo sapiens, UniProt P50549 1-477); conditions: protein: recombinant; tags: N-terminal GST; dsDNA, one strand shown
# ETV1, sequence (P50549 whole entry): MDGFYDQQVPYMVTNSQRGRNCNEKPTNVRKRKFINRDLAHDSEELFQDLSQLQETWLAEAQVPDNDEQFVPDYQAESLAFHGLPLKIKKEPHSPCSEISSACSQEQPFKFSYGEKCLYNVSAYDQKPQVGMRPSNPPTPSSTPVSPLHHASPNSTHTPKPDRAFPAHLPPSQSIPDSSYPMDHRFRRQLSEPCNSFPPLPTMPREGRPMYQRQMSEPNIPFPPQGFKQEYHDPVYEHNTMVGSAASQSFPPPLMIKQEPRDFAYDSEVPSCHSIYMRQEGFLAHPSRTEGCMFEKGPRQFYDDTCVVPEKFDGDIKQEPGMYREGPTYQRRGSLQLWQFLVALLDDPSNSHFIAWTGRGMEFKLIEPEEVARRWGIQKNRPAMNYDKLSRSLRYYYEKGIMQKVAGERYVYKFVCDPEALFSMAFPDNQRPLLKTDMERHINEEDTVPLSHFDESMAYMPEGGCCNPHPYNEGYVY
# Method in brief: as §1
# ERF = target: T6, ERF (Homo sapiens, UniProt P50548 1-548); conditions: protein: recombinant; tags: N-terminal GST; dsDNA, one strand shown
# T6 sequence: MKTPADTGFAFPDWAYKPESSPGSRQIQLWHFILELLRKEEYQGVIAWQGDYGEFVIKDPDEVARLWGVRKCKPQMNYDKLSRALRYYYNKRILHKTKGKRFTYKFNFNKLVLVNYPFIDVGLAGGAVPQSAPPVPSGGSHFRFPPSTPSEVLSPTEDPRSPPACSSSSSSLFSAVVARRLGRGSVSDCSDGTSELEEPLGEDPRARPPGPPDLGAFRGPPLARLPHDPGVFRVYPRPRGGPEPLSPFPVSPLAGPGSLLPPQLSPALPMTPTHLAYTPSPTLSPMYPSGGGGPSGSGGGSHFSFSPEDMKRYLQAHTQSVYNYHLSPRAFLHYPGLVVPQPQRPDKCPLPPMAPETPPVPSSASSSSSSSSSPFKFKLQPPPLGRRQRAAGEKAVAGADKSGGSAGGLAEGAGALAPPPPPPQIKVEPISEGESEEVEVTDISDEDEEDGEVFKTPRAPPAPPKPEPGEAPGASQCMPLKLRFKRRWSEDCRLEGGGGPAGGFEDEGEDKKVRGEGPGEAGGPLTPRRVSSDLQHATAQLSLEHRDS
# Method in brief: as §1
# ETV3L = target: T7, ETV3L (Homo sapiens, UniProt Q6ZN32 1-361); conditions: protein: recombinant; tags: N-terminal GST; dsDNA, one strand shown
# T7 sequence: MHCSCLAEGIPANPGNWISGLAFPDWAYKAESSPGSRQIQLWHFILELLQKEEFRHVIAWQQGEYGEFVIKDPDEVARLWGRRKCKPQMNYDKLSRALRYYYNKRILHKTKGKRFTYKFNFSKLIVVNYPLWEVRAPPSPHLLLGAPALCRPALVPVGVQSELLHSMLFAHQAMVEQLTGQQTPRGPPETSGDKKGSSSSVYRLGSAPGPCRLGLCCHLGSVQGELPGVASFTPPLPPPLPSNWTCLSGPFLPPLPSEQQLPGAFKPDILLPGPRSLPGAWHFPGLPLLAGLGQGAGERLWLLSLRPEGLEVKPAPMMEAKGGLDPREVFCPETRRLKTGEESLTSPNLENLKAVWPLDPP
# Method in brief: as §1
# ETS2 = target: T8, ETS2 (Homo sapiens, UniProt P15036 1-469); conditions: protein: recombinant; tags: N-terminal GST; dsDNA, one strand shown
# T8 sequence: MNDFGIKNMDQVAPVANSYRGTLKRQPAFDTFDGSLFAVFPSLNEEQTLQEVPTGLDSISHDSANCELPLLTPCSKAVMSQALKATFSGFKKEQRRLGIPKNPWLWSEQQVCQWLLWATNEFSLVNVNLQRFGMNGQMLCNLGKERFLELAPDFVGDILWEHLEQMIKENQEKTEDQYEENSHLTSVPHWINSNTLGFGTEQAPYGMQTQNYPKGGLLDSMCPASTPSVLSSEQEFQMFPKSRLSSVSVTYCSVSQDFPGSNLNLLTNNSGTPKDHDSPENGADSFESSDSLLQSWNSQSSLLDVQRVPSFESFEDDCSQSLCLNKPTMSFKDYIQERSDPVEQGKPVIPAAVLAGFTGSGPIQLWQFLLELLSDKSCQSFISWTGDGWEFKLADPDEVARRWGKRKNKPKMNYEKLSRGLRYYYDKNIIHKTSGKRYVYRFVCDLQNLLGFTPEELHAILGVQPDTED
# Method in brief: as §1
# SPDEF = target: T9, SPDEF (Homo sapiens, UniProt O95238 1-335); conditions: protein: recombinant; tags: N-terminal GST; dsDNA, one strand shown
# T9 sequence: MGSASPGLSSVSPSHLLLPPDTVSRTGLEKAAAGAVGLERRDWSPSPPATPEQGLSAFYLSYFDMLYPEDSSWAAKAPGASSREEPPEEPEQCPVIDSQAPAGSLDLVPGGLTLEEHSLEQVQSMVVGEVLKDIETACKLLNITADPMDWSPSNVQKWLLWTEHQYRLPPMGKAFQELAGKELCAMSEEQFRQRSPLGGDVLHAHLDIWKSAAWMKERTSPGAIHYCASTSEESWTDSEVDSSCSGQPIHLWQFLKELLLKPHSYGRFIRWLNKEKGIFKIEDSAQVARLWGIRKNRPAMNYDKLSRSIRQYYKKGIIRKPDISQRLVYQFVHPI
# Method in brief: as §1
# ETV7 = target: T10, ETV7 (Homo sapiens, UniProt Q9Y603 1-341); conditions: protein: recombinant; tags: N-terminal GST; dsDNA, one strand shown
# T10 sequence: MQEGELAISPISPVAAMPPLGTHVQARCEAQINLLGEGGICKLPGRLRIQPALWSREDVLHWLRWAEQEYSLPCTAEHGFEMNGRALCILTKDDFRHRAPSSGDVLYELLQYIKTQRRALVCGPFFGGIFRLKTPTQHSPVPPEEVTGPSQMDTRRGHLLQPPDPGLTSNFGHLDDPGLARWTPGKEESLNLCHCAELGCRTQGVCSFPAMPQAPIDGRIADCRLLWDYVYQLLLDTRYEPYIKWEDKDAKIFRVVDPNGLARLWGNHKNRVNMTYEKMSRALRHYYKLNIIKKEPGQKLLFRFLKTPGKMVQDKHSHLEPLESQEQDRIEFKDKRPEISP
# Method in brief: as §1
# ELF5 = target: T11, ELF5 (Homo sapiens, UniProt Q9UKW6-2 1-255); conditions: protein: recombinant; tags: N-terminal GST; dsDNA, one strand shown
# T11 sequence: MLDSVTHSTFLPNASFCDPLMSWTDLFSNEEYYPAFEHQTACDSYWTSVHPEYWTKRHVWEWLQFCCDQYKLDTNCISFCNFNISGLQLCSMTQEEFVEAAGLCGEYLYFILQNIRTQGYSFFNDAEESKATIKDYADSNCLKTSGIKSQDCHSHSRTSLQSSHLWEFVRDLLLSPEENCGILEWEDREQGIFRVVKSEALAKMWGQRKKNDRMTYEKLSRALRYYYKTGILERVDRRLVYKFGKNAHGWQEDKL
# Method in brief: as §1
# ETV3 = target: T12, ETV3 (Homo sapiens, UniProt P41162-2 1-143); conditions: protein: recombinant; tags: N-terminal GST; dsDNA, one strand shown
# T12 sequence: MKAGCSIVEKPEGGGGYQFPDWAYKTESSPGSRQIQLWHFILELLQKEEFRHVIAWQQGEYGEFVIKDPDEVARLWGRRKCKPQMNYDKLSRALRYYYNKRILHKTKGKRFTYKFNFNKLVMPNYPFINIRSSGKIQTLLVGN
# Method in brief: as §1
# ETV6 = ETV6 (Homo sapiens, UniProt P41212 1-452); conditions: protein: recombinant; tags: N-terminal GST; dsDNA, one strand shown
# ETV6, sequence (P41212 whole entry): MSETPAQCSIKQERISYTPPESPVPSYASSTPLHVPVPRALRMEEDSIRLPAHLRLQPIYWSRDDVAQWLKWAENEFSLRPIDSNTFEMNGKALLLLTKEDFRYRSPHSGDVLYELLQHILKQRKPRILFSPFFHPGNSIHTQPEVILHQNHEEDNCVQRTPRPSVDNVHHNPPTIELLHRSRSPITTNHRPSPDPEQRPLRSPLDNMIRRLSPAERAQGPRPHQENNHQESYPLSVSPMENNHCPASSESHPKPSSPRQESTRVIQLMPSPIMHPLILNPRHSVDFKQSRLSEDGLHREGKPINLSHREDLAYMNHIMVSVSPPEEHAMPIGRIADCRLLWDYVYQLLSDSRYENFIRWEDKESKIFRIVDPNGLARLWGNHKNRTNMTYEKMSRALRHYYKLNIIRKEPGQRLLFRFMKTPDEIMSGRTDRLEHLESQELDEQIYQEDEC
# Method in brief: as §1
sequence,measurement,setting,value
GCTCAC,binding signal,FEV,"1.54 fold enrichment (6-mer frequency, TF over GST control)"
same,binding signal,ETV5,"1.47 fold enrichment (6-mer frequency, TF over GST control)"
same,binding signal,HSF1,"1.22 fold enrichment (6-mer frequency, TF over GST control)"
same,binding signal,SPIC,"1.32 fold enrichment (6-mer frequency, TF over GST control)"
same,binding signal,ELF4,"1.53 fold enrichment (6-mer frequency, TF over GST control)"
same,binding signal,ELK4,"1.53 fold enrichment (6-mer frequency, TF over GST control)"
same,binding signal,ETV2,"1.63 fold enrichment (6-mer frequency, TF over GST control)"
same,binding signal,ELF3,"1.49 fold enrichment (6-mer frequency, TF over GST control)"
same,binding signal,CRX,"1.37 fold enrichment (6-mer frequency, TF over GST control)"
same,binding signal,ETV1,"1.37 fold enrichment (6-mer frequency, TF over GST control)"
same,binding signal,ERF,"1.58 fold enrichment (6-mer frequency, TF over GST control)"
same,binding signal,ETV3L,"1.57 fold enrichment (6-mer frequency, TF over GST control)"
same,binding signal,ETS2,"1.43 fold enrichment (6-mer frequency, TF over GST control)"
same,binding signal,SPDEF,"1.42 fold enrichment (6-mer frequency, TF over GST control)"
same,binding signal,ETV7,"1.4 fold enrichment (6-mer frequency, TF over GST control)"
same,binding signal,ELF5,"1.49 fold enrichment (6-mer frequency, TF over GST control)"
same,binding signal,ETV3,"1.47 fold enrichment (6-mer frequency, TF over GST control)"
same,binding signal,ETV6,"1.45 fold enrichment (6-mer frequency, TF over GST control)"

# — article PMC7862700, “An all-to-all approach to the identification of sequence-specific readers for epigenetic DNA modifications on cytosine”
